From the supplement of paper PMC4466236
Whole data set: some 33,000 sequences, median “E-score (dimensionless, -0.5 to 0.5)” near -0.058, cut for the highest 2% near 0.35. For the sample, the highest values were picked, then their nearest neighbours and some sequences at random.

Test system: MvaT
Test: PBM 8-mer E-score (mean of HK and ME arrays) (E-score (dimensionless, -0.5 to 0.5)); higher = stronger relative binding preference
Experimental: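 Protein binding microarray: GST-tagged full-length MvaT (P. aeruginosa PAO1) bound to two universal double-stranded 60-mer arrays (ME and HK), each with a constant 25-mer primer and a variable 35-mer region covering all 8-mers. The 8-mer E-score (rank-based, range -0.5 to 0.5, >0.45 = specific binding) is the mean of the two arrays.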

Row | Sequence | PBM 8-mer E-score
1 | GTTTTTCA | 0.0388
2 | GAATATCA | 0.209
3 | AACGTTTG | 0.0612
4 | AATATCTG | 0.207
5 | ACTATTAC | 0.32
6 | GAACATAA | 0.256
7 | ATTCAAAC | 0.174
8 | ACTTTTAG | 0.112
9 | GAGCGTAC | -0.233
10 | TATAAAGA | 0.327
11 | GATATAAA | 0.344
12 | GGCATATA | 0.217
13 | ATCCCAGA | -0.203
14 | GGAATTAC | 0.149
15 | AAGCATAG | -0.033
16 | GCCCCCGC | -0.248
17 | CGAAATTC | 0.192
18 | ATATTTCA | 0.329
19 | CTAAGTTC | 0.232
20 | GCATTAAA | 0.256
21 | AACAAGAT | 0.164
22 | AATACTAT | 0.297
23 | AGGCCATG | -0.221
24 | AGTGCCGA | -0.0895
25 | ATTAAATG | 0.373

Row | Sequence | PBM 8-mer E-score
26 | AAATTAGT | 0.281
27 | AAGAGCTT | -0.115
28 | ATTACTTC | 0.348
29 | AAGGCAAC | 0.0918
30 | ACATAAAG | 0.101
31 | CAGAAGGC | -0.229
32 | CCGGTAAA | 0.0751
33 | CTATATTA | 0.454
34 | CTTTATCA | 0.182
35 | CGTGCGGA | -0.146
36 | AAGACAGC | 0.081
37 | GCTTATAC | 0.166
38 | ATAACTTG | 0.38
39 | GACTAGTC | -0.0899
40 | AAAATTAA | 0.387
41 | AACTGGTC | -0.0685
42 | ATTCCGGA | 0.138
43 | GCCGCGTA | -0.0692
44 | ATGACCAC | -0.00499
45 | AGTATATG | 0.351
46 | AAGTTATT | 0.415
47 | ATTTTAAA | 0.383
48 | CGATATAC | 0.219
49 | ACTTATAG | 0.251
50 | GCCCGACC | -0.267

Row | Sequence | PBM 8-mer E-score
51 | GAGATAAC | 0.0136
52 | ATTATCTA | 0.269
53 | CCTTTTGA | -0.074
54 | ATATAAGC | 0.311
55 | CCCGGCGA | -0.269
56 | TCCTCAGA | -0.142
57 | CTAATAGC | 0.0517
58 | ATAACTAA | 0.32
59 | TACATAAA | 0.307
60 | GCGTCGCC | -0.203
61 | AAGTTTAG | 0.288
62 | CAGATTAA | 0.137
63 | CTTAATAA | 0.385
64 | GGTAATAC | 0.249
65 | AGTATAAG | 0.272
66 | ATAACTAT | 0.388
67 | GAAGCATA | 0.00764
68 | GTATAGAA | 0.0668
69 | CACTTAAA | 0.0563
70 | AACCGCTC | -0.22
71 | GGATAATA | 0.403
72 | CAGGGTTC | -0.251
73 | AAAGTGAT | 0.155
74 | TGCGTCAA | -0.0324
75 | AGTCATCG | -0.269

Row | Sequence | PBM 8-mer E-score
76 | CGTTAATC | 0.127
77 | AGGTCGCG | -0.202
78 | TGTGCCAA | -0.0753
79 | AAGAATAT | 0.316
80 | GGTTGATA | 0.124
81 | ACAGGACT | -0.164
82 | AGAGAAAT | 0.134
83 | AATACGGG | -0.0239
84 | CTTTGACC | -0.131
85 | AACTTAAT | 0.381
86 | CTCCTAAA | -0.112
87 | GACCACCC | -0.296
88 | CATAGGAG | 0.0253
89 | GACGACGA | 0.0375
90 | AATAGTCG | 0.218
91 | CGCAAGTA | 0.195
92 | AGTAATTC | 0.144
93 | GATATAGC | 0.127
94 | CTAATAAC | 0.326
95 | ATAATGGG | 0.229
96 | AGGGACCC | -0.282
97 | CCTGCGCC | -0.28
98 | CTTAAATC | 0.0452
99 | GAAACATA | 0.343
100 | CTATCCAA | -0.0391

Row | Sequence | PBM 8-mer E-score
101 | ACCATATC | 0.099
102 | AATATGTA | 0.365
103 | TAGAATAA | 0.306
104 | CTCTACTC | -0.0821
105 | AAACTATA | 0.334
106 | AAACAATA | 0.375
107 | ATATTTGG | 0.177
108 | CGGTACCG | -0.0831
109 | CATATACA | 0.275
110 | CCCTTTCC | -0.188
111 | ACGTTAAA | 0.256
112 | GTAAGTAA | 0.207
113 | CACATATC | 0.178
114 | AATTTGGC | 0.161
115 | AAGAAGAC | -0.0906
116 | CATTGTAC | 0.151
117 | AATACATT | 0.374
118 | CTATTAAA | 0.283
119 | CTTTAATC | 0.141
120 | CAGTTTAA | 0.26
121 | AATGTATA | 0.366
122 | TTGTACAA | 0.161
123 | AAGTTATG | 0.349
124 | ATATAATG | 0.402
125 | ACCAGGAG | -0.239

Row | Sequence | PBM 8-mer E-score
126 | GATAATTA | 0.419
127 | AAGCAGGT | 0.0586
128 | AATTGTAA | 0.305
129 | ATAACCTA | 0.182
130 | AGGCATAA | -0.0265
131 | AATAATAA | 0.478
132 | GCAACGAC | -0.141
133 | TCCCACAA | 0.0216
134 | AATTTACA | 0.269
135 | TACGAGCA | -0.0785
136 | TGACTGCA | -0.107
137 | TATACTAA | 0.391
138 | AACATTAC | 0.234
139 | CGGGTTCC | -0.15
140 | AAAACGTA | 0.142
141 | ACATAGTC | 0.172
142 | AAGATATC | 0.26
143 | GTATACGA | 0.184
144 | CATTAATA | 0.369
145 | ACTTCTCC | 0.2
146 | AACAATTC | 0.27
147 | AGTAAAAT | 0.308
148 | CATTATAA | 0.389
149 | GAGGACTC | -0.279
150 | CTCAATTA | 0.234

Row | Sequence | PBM 8-mer E-score
151 | AGCTGCAC | -0.122
152 | AATGTTAC | 0.186
153 | AATTATTA | 0.438
154 | CACTTTAA | 0.274
155 | CAAATATC | 0.233
156 | ACAAATAA | 0.38
157 | AGAATTTA | 0.262
158 | CGAAATAA | 0.374
159 | AAACTTAT | 0.381
160 | ACTTATTG | 0.29
161 | TTTATAAA | 0.411
162 | TACATATA | 0.402
163 | CCGTTATA | 0.308
164 | ATGCTCTA | -0.124
165 | AAATCTAC | -0.0273
166 | CACATATG | 0.196
167 | TTTTAAAA | 0.409
168 | CTCAAGGA | -0.151
169 | AACTATAA | 0.382
170 | TCATCGAA | -0.15
171 | AGTATATA | 0.446
172 | TAAACTAA | 0.34
